What all share (experiment): log2 fold change, soluble protein after heating vs DMSO (PISA); higher = thermal stabilisation; K562 cells, 10 uM, 30 min; active = over 0.2 and 3.5 SD of the protein, either way, in both replicates (recomputed)
Assay [1] has as its target ZNF217 (UniProt O75362). The essentials:
(§1)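 K562 cells (2×10^6 cells/mL) were treated with 10 μM compound for 30 min, and aliquots were heated for 3 min over 48°C-58°C. Pooled aliquots were extracted in PBS with 0.5% NP-40 at 4°C, and the supernatant after 21,000xg for 90 min was measured by TMTpro 16plex LC-MS/MS with channel sums equalised. Reported thermal stability, relative to control samples and from duplicates, is a log2 fold change.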

The target in assay [2] is ZNF239 (UniProt Q16600). The essentials: as §1
In assay [3] the target is ZNF277 (UniProt Q9NRM2). The essentials:
as §1

Assay [4] concerns the target ZNF511 isoform 1 (UniProt Q8NB15). The essentials: as §1
In assay [5] the target is ZNF579 (UniProt Q8NAF0). The essentials: as §1
Assay [6] concerns the target ZNF580 (UniProt Q9UK33). In short, it runs like this:
as §1

The target of assay [7] is ZNF609 (UniProt O15014). The essentials: as §1
The target in assay [8] is ZNF622 (UniProt Q969S3). In short, it runs like this: as §1
In assay [9] the target is ZRANB2 (UniProt O95218). The essentials: as §1

About 7,900 targets were measured; listed, in parts, are those with a hit and a random draw of the rest. About 0.6% of all pairs of compound and target were hits. Values without a mark were called inactive.

Sequence of ZNF622 (Q969S3 whole entry, looked up): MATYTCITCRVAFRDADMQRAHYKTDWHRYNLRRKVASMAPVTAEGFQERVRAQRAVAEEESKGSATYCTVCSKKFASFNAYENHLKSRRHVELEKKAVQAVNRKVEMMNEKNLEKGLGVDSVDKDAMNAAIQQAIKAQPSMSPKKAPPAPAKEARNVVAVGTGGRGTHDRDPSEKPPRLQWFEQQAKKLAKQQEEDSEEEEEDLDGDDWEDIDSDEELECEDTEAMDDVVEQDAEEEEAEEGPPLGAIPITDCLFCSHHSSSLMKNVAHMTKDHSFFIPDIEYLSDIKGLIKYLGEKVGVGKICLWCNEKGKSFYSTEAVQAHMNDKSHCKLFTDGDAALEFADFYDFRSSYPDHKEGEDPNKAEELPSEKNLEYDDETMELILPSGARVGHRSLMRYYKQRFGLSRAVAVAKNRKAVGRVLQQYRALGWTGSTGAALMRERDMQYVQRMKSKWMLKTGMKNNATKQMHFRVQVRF
Sequence of ZRANB2 (O95218 whole entry, looked up): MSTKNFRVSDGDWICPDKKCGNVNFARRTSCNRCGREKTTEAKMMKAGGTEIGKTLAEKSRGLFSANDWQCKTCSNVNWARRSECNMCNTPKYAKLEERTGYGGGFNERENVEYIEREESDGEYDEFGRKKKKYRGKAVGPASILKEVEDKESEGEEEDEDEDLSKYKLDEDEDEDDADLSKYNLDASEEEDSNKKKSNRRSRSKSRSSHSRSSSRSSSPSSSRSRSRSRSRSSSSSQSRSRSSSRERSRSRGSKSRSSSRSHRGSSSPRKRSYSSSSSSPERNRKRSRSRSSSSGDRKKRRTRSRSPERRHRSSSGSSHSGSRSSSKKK
Sequence of ZNF580 (Q9UK33 whole entry, looked up): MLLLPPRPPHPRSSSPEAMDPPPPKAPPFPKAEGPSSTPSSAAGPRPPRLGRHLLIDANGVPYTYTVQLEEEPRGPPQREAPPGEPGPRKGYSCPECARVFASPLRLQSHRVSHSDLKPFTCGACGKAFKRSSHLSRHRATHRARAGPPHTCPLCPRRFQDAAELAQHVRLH
Sequence of ZNF579 (Q8NAF0 whole entry, looked up): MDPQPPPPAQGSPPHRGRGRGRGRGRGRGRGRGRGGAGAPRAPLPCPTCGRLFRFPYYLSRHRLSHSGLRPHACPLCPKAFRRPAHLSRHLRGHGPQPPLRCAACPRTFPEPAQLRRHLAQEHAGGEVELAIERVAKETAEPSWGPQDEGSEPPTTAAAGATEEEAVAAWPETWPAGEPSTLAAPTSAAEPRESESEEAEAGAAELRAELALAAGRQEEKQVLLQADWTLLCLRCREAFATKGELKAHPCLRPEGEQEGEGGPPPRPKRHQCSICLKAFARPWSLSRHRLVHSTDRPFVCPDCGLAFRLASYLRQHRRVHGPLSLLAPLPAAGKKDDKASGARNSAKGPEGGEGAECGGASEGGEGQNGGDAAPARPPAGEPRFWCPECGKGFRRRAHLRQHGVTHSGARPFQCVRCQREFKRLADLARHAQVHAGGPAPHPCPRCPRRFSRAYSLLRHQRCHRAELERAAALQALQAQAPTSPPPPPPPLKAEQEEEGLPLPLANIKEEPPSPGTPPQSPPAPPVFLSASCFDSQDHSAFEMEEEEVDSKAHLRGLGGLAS
Sequence of ZNF511 isoform 1 (Q8NB15 whole entry, looked up, canonical isoform): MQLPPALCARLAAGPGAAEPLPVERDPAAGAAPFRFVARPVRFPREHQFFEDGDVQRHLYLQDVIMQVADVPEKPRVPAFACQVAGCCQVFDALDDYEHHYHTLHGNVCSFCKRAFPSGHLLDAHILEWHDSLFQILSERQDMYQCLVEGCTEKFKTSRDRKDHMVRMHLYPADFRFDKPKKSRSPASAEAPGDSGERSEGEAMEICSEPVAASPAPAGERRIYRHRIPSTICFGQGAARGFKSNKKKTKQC
Sequence of ZNF609 (O15014 whole entry, looked up): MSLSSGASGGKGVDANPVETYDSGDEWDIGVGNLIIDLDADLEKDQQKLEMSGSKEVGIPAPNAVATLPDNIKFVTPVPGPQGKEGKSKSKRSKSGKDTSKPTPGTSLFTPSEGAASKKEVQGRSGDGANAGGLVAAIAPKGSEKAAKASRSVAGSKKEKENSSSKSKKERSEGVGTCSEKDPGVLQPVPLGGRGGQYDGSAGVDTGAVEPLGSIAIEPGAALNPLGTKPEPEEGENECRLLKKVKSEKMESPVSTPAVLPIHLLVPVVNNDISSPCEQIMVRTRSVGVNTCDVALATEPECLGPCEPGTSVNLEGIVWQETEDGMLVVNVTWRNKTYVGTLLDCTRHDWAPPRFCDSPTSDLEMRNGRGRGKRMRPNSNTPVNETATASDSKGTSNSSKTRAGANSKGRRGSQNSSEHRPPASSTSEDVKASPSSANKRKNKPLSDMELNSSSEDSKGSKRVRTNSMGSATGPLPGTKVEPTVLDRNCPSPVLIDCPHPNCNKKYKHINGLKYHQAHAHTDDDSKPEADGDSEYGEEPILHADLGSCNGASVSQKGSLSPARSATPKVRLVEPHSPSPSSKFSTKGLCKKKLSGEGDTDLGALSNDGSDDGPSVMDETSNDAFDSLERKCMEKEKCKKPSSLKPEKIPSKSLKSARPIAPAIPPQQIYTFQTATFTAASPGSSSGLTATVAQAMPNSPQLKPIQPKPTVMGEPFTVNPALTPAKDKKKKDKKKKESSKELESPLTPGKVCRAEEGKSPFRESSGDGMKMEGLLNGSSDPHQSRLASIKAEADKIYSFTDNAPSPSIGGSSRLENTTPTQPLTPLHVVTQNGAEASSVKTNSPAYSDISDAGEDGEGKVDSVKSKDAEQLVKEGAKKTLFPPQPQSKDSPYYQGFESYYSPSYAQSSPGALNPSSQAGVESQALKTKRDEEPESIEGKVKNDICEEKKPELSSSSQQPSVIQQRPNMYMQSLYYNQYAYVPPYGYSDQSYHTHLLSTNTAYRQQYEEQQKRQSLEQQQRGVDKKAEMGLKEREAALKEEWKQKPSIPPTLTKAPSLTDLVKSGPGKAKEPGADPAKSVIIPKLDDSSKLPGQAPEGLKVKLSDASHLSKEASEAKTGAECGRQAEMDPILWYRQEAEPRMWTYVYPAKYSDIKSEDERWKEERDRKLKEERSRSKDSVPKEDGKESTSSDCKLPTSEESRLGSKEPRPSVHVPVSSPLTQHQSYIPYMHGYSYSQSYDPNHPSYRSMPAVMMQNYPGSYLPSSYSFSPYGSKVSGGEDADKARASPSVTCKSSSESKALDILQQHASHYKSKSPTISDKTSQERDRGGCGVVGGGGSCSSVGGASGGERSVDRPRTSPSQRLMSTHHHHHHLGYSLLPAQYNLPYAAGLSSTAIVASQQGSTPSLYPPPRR
Sequence of ZNF239 (Q16600 whole entry, looked up): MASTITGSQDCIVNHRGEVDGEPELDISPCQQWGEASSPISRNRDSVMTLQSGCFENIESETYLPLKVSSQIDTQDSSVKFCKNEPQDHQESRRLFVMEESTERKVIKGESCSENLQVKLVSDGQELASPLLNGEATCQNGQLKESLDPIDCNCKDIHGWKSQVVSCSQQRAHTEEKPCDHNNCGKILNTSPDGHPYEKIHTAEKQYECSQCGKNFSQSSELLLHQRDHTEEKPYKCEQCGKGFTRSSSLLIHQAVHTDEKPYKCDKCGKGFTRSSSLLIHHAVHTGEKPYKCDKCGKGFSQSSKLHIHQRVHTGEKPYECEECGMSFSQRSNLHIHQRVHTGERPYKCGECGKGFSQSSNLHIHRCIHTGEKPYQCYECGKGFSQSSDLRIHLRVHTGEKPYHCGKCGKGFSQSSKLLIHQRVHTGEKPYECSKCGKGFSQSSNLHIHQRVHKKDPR
Sequence of ZNF277 (Q9NRM2 whole entry, looked up): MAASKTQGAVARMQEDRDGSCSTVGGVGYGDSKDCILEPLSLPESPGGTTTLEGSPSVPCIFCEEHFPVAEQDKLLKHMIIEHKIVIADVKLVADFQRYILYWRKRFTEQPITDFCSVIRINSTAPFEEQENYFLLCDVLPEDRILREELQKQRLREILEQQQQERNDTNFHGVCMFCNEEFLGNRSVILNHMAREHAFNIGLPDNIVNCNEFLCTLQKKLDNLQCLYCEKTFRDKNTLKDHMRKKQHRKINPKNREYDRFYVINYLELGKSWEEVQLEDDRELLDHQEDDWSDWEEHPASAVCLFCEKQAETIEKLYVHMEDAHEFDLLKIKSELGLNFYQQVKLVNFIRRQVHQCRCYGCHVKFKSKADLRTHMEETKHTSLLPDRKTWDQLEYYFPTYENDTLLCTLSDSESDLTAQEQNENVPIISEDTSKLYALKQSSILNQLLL

For `NC1(Cc2ccc(Cl)cc2)CCN(c2ncnc3[nH]ccc23)CC1`, the log2 fold change in assay [1] is 0.197; in [2], 0.117; in assay [3], -0.319; in [4] it was 0.079; in assay [5] it was -0.064; in assay [6], 0.183. Besides, the log2 fold change in [7] was -0.115; in assay [8], -0.263 (active); in assay [9], 0.014.

Turning to `C=CC(=O)N1CCC[C@@H](n2nc(-c3ccc(Oc4ccccc4)cc3)c3c(N)ncnc32)C1` [ibrutinib], the log2 fold change in assay [1] is -0.028; in assay [2], 0.165; in assay [3], -0.028; in [4], 0.047; in assay [5], -0.024; in assay [7], -0.024. Besides, the log2 fold change is -0.003 in assay [8] and 0.013 in assay [9].

With `Cc1ccc(NC(=O)c2ccc(CN3CC[C@H](N(C)C)C3)c(C(F)(F)F)c2)cc1Nc1nccc(-c2cncnc2)n1` [bafetinib], the log2 fold change in assay [1] was -0.057; in [2], -0.452; in assay [3] it was 0.246; in assay [4] it was -0.098; in [5], 0.107; in assay [7], -0.233. Also, the log2 fold change in assay [8] is 0.021; in assay [9], -0.014.

In the case of `CS(=O)(=O)CCNCc1ccc(-c2ccc3ncnc(Nc4ccc(OCc5cccc(F)c5)c(Cl)c4)c3c2)o1` [lapatinib], the log2 fold change in assay [1] was 0.018; in assay [2] it was -0.095; in assay [3] it was 0; in [4] it was -0.085; in assay [5], 0.05; in assay [6] it was -0.025. Besides, the log2 fold change was 0.09 in assay [7], 0 in assay [8] and 0.018 in [9].

As to `Cc1cc(Nc2cc(N3CCN(C)CC3)nc(Sc3ccc(NC(=O)C4CC4)cc3)n2)n[nH]1` [tozasertib], the log2 fold change in [1] was -0.07; in assay [2] it was -0.116; in assay [3], 0.202; in assay [4], 0.049; in assay [5], 0.041; in assay [6], -0.138. Moreover, the log2 fold change in [7] was 0.078; in assay [8], -0.064; in assay [9], -0.029.

For `Cc1ccc(C(=O)N(CCCN)[C@@H](c2nc3cc(Cl)ccc3c(=O)n2Cc2ccccc2)C(C)C)cc1` [ispinesib], the log2 fold change in assay [1] was -0.064; in [2] it was -0.074; in assay [3], -0.27; in [4], 0.296; in assay [5], 0.029; in [7], 0.014. The log2 fold change is 0.062 in assay [8] and 0.005 in assay [9].

For the molecule `CCCS(=O)(=O)Nc1ccc(F)c(C(=O)c2c[nH]c3ncc(Cl)cc23)c1F`, the log2 fold change was 0.688 (active) in [1]; -0.02 in assay [2]; 0.028 in assay [3]; 0.014 in [4]; -0.085 in assay [5]; 0.069 in assay [6]. Besides, the log2 fold change in assay [7] is 0.036; in assay [8], 0.023; in assay [9] it was -0.02.

Consider `Cc1ccc(NC(=O)c2cccc(C(C)(C)C#N)c2)cc1Nc1ccc2ncn(C)c(=O)c2c1`, for which the log2 fold change in assay [1] is 0.075; in assay [2] it was -0.002; in assay [4], -0.026; in assay [5], 0.043; in [6], -0.174; in [7], -0.046. Also, the log2 fold change in assay [8] is 0.048; in assay [9], 0.034.

For `Cc1cc(Nc2cc(CN3CCOCC3)c3nc(C)c(Cc4ccc(Cl)cc4F)n3n2)n[nH]1` [gandotinib], the log2 fold change was -0.098 in assay [1]; -0.267 in assay [2]; 0.041 in [3]; 0.036 in assay [5]; 0.041 in assay [6]; -0.073 in assay [7]. Besides, the log2 fold change in assay [8] was 0.075; in assay [9] it was 0.064.

For `Cc1cccc(CC(=O)N2CCc3c2ccc(-c2cn(C)c4ncnc(N)c24)c3F)n1`, the log2 fold change in assay [1] was 0.008; in assay [2], 0; in [3] it was 0.045; in [5], -0.101; in assay [6], -0.045; in assay [7] it was -0.22. Moreover, the log2 fold change was -0.019 in assay [8] and -0.065 in assay [9].

In the case of `CS(=O)(=O)N1CCN(Cc2cc3nc(-c4cccc5[nH]ncc45)nc(N4CCOCC4)c3s2)CC1` [pictilisib], the log2 fold change in assay [1] is -0.038; in assay [2], -0.249; in [3], -0.249; in [5], 0.02; in assay [6], -0.037; in [7], 0.107. In addition, the log2 fold change in assay [8] was 0.144; in assay [9] it was 0.01.

As to `CS(=O)(=O)c1ccc(-c2cnc(N)c(C(=O)Nc3ccccc3)n2)cc1`, the log2 fold change is -0.037 in assay [1]; -0.06 in assay [2]; -0.022 in [4]; 0.019 in assay [5]; -0.231 in [6]; 0.021 in [7]. Besides, the log2 fold change in assay [8] was 0.066; in assay [9], -0.013.

As to `O=C(CCCCCCNC(=O)c1cnc(N(c2ccccc2)c2ccccc2Cl)nc1)NO` [citarinostat], the log2 fold change is -0.004 in [1]; 0.306 in assay [3]; 0.054 in assay [4]; -0.089 in assay [5]; -0.013 in [6]; 0.083 in assay [7]. In addition, the log2 fold change in [8] is -0.011; in assay [9], -0.031.

For the origin of these results see the supplement of paper PMC10849652.
